Where “and” joins values, the source holds several entries; their conditions need not be identical. Equal values may be shown once. Inconclusive results are not listed. Calls of active or inactive are those of the source. Unless noted, the call rests on the fitted dose curve; in most records, active means well fitted curve in the direction sought with a large enough effect; inconclusive means small, poorly fitted or top-dose-only effect, or another doubt; inactive means no such curve, though single readings can be large; an effect the other way counts as inactive or inconclusive.
Key:
[1] = test system: Es-2; test: Primary qHTS to identify gynecologic anti-cancer compounds using libraries of approved drugs and bioactive compounds (AID 1345084); conditions: Gynecologic cancer cell panel viability, ATPlite luminescence, 48 h; series mostly up to 57.5 µM; further: nearly all actives have a fitted effect of over 55% in size; further: potency means the concentration at half of the fitted maximal effect; on activity change, negative = cytotoxicity: on the % scale 0 is the no-effect control and ±100 the full control effect
Outline: (§1)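 Five-point cytotoxicity, 48 h drug exposure at 37 C, 5% CO2, on cells seeded 16 h beforehand. ATP content read by ATPlite luminescence.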

[2] = test system: JEG-3; test: as above; conditions: Gynecologic cancer cell panel viability, ATPlite luminescence, 48 h; series mostly up to 57.5 µM
Outline: as §1

[3] = test system: SKOV3; test: as above; conditions: Gynecologic cancer cell panel viability, ATPlite luminescence, 48 h; series mostly up to 57.5 µM
Outline: as §1

[4] = test system: Tov-21-G; test: as above; conditions: Gynecologic cancer cell panel viability, ATPlite luminescence, 48 h; series mostly up to 57.5 µM
Outline: as §1

[5] = Drug repurposing screens with cells derived from glioblastoma tumor samples (AID 1345199); conditions: GBM patient neurospheres viability, ATP luminescence, 48 h; further: nearly all actives have a fitted effect of over 40% in size; further: potency means the concentration at half of the fitted maximal effect; on activity, negative = cell killing: on the % scale 0 is the no-effect control and ±100 the full control effect
Outline: (§2)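 Primary testing used CD133+ neurospheres from four GBM patients, seven concentrations, 48 h exposure and ATP-based viability; confirmation added three slower-growing patient lines.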

[6] = target: Nuclear receptor subfamily 1 group I member 2 (Rattus norvegicus) (UniProt Q9R1A7); test: qHTS assay for small molecule activators of the rat pregnane X receptor (rPXR) signaling pathway (AID 651751; call rule not given here; further: 0% is about no effect); conditions: rPXR reporter cells, luciferase (One-Glo), 24 h
Chain of Nuclear receptor subfamily 1 group I member 2 (Rattus norvegicus) (Q9R1A7 whole entry, looked up): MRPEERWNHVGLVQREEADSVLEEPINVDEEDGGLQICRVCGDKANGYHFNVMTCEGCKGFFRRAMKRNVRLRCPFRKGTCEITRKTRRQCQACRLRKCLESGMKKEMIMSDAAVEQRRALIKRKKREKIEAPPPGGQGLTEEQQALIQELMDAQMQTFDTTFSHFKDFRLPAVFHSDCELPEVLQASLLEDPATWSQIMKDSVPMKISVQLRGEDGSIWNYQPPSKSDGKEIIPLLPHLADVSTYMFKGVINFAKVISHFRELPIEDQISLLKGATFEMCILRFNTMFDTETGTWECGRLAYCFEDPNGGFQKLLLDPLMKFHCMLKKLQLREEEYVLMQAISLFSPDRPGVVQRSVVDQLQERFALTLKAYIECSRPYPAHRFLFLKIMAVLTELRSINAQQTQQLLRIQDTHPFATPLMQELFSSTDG

[7] = test system: Hek293T; test: Primary qHTS to identify gynecologic anti-cancer compounds using libraries of approved drugs and bioactive compounds (AID 1345084); conditions: Gynecologic cancer cell panel viability, ATPlite luminescence, 48 h, control line for the selectivity index; series mostly up to 57.5 µM; further: nearly all actives have a fitted effect of over 55% in size; further: potency means the concentration at half of the fitted maximal effect; on activity change, negative = cytotoxicity: on the % scale 0 is the no-effect control and ±100 the full control effect
Outline: as §1

[8] = test system: OV90; test: as above; conditions: Gynecologic cancer cell panel viability, ATPlite luminescence, 48 h; series mostly up to 57.5 µM
Outline: as §1

[9] = test system: PA-1; test: as above; conditions: Gynecologic cancer cell panel viability, ATPlite luminescence, 48 h; series mostly up to 57.5 µM
Outline: as §1

[10] = test system: Tov112D; test: as above; conditions: Gynecologic cancer cell panel viability, ATPlite luminescence, 48 h; series mostly up to 57.5 µM
Outline: as §1

[11] = test system: astro; test: Drug repurposing screens with cells derived from glioblastoma tumor samples (AID 1345199); conditions: viability, ATP luminescence, 48 h; series mostly up to 45.9 µM; further: nearly all actives have a fitted effect of over 40% in size; further: potency means the concentration at half of the fitted maximal effect
Outline: as §2

[12] = qHTS assay to identify inhibitors of the type 1 interferon - major histocompatibility complex class I in skeletal muscle: Counter screen cell viability and HiBit confirmation (AID 1347412); conditions: iHSKM muscle cells + IFN-b, HiBiT or CellTiter-Glo, 24 h; HiBiT; further: potency means the concentration at half of the fitted maximal effect; nearly all actives have a fitted effect of over 60% in size
Outline: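 After 24 h with human IFN-beta (4 ng/ml) and compound titrations (top 46 uM final, 1:3, 12 points), HLA-B HiBit myoblasts were lysed for either Nano-Glo HiBiT luminescence or CellTiter Glo viability on paired plates.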

[13] = qHTS assay for small molecule activators of the human pregnane X receptor (PXR) signaling pathway (AID 720659; call rule not given here; further: 0% is about no effect)
[14] = test system: HeLa; test: Primary qHTS to identify gynecologic anti-cancer compounds using libraries of approved drugs and bioactive compounds (AID 1345084); conditions: Gynecologic cancer cell panel viability, ATPlite luminescence, 48 h; series mostly up to 57.5 µM; further: nearly all actives have a fitted effect of over 55% in size; further: potency means the concentration at half of the fitted maximal effect; on activity change, negative = cytotoxicity: on the % scale 0 is the no-effect control and ±100 the full control effect
Outline: as §1

[15] = at 46.1 µM (top of the series), tumour line C
[16] = at 45.9 µM (top of the series), tumour line B
[17] = at 45.9 µM (top of the series), tumour line D
[18] = at 46 µM (top of the series), tumour line A
[19] = at 20 µM (top of the series), tumour line C
[20] = at 21.2 µM (top of the series), tumour line B
[21] = at 21.2 µM (top of the series), tumour line D
[22] = at 21.3 µM (top of the series), tumour line A

Nc1nc(N)c2nc(-c3ccccc3)c(N)nc2n1
active: Potency [1] 15.8 µM | Potency [4] 20 µM | Potency ([5]; tumour line A) 12.6 µM | Potency ([5]; tumour line B) 28.2 µM
inactive: Potency [2] | Potency [3] | activity, negative = cell killing [5, 15] 0.453% | max response [6] 0.808% and 7.32%

CN(C)C/C=C(/c1ccc(Br)cc1)c1cccnc1
inactive: Potency [7] | Potency [2] | Potency [8] | Potency [9] | Potency [3] | Potency [4] | Potency [10] | activity, negative = cell killing [5, 16] -23% | Potency [11]
active: Potency ([5]; tumour line A) 31.6 µM

NC(=O)N1c2ccccc2C=Cc2ccccc21
inactive: Potency [1] | Potency [7] | Potency [2] | Potency [8] | Potency [9] | Potency [4] | Potency [10] | activity, negative = cell killing [5, 16] -0.221% | activity, negative = cell killing [5, 17] -27.4% | activity, negative = cell killing [5, 18] -32.7% | activity, negative = cell killing [5, 15] -16.6% | max response [6] 5.91% and 3.5%

COc1cc2c(cc1OC)-c1cc(=Nc3c(C)cc(C)cc3C)n(C)c(=O)n1CC2
inactive: Potency [7] | Potency [8]

COC(=O)C1=C(C)NC(C)=C(C(=O)OCCN(C)Cc2ccccc2)C1c1cccc([N+](=O)[O-])c1 (configuration not stated)
inactive: Potency [1] | Potency [2] | Potency [4] | activity, negative = cell killing [5, 15] 14.5%
active: Potency ([5]; tumour line A) 8.91 µM | Potency ([5]; tumour line D) 14.1 µM

CCCC(C(=O)OCCN(CC)CC)(c1ccccc1)c1ccccc1
inactive: Potency [2]
active: Potency [8] 12.6 µM

NC(Cc1ccc(Cl)cc1)C(=O)O (configuration not stated)
inactive: activity change, negative = cytotoxicity [1] 1.05% [at 0.462 µM] | activity change, negative = cytotoxicity [7] 0.47% [at 0.462 µM] | activity change, negative = cytotoxicity [2] 1.83% [at 0.462 µM] | activity change, negative = cytotoxicity [8] -16.1% [at 0.462 µM] | activity change, negative = cytotoxicity [9] -4.76% [at 0.462 µM] | activity change, negative = cytotoxicity [3] 0.0141% [at 0.462 µM] | activity change, negative = cytotoxicity [4] 11.9% [at 0.462 µM] | activity change, negative = cytotoxicity [10] 2.14% [at 0.462 µM] | activity, negative = cell killing [5, 16] -4.29% | activity, negative = cell killing [5, 17] -0.449% | activity, negative = cell killing [5, 18] -31.7% | activity, negative = cell killing [5, 15] 0.887% | Potency [11]

CCNC(=O)N1CCN(CCCC(c2ccc(F)cc2)c2ccc(F)cc2)CC1
inactive: Potency [1] | Potency [2] | Potency [9] | Potency [4] | Potency [10]

CC(C)(Oc1ccc(CCNC(=O)c2ccc(Cl)cc2)cc1)C(=O)O
inactive: Potency [1] | Potency [7] | Potency [2] | Potency [8] | Potency [9] | Potency [3] | Potency [4] | Potency [10] | activity, negative = cell killing [5, 19] 15.6% | activity, negative = cell killing [5, 20] -6.51% | activity, negative = cell killing [5, 21] 0.604% | activity, negative = cell killing [5, 22] -25.9% | Potency [11] | max response [6] -5.47%

CC(=O)[C@]1(O)Cc2c(O)c3c(c(O)c2[C@@H](O[C@H]2C[C@H](N)[C@H](O)[C@H](C)O2)C1)C(=O)c1ccccc1C3=O
active: Potency [1] 1 µM | Potency [7] 0.708 µM | Potency [8] 3.16 µM | Potency [9] 0.282 µM | Potency [3] 1.78 µM | Potency [4] 0.794 µM | Potency [10] 0.562 µM | Potency [12] 0.883 µM

CCCNC(C)C(=O)Nc1ccccc1C (configuration not stated)
inactive: Potency [1] | Potency [7] | Potency [2] | Potency [8] | Potency [9] | Potency [3] | Potency [4] | Potency [10] | activity, negative = cell killing [5, 16] -20% | activity, negative = cell killing [5, 17] -8.5% | activity, negative = cell killing [5, 15] -15.8% | Potency [11]

COCCCC/C(=N\OCCN)c1ccc(C(F)(F)F)cc1
inactive: Potency [7] | Potency [2] | Potency [9] | Potency [4] | Potency [10]

Nc1ncn([C@@H]2O[C@H](CO)[C@@H](O)[C@H]2O)c(=O)n1
inactive: Potency [8] | outcome [13]
active: Potency [1] 3.98 µM | Potency [2] 10 µM | Potency [9] 10 µM | Potency [4] 12.6 µM | Potency [12] 14 µM

CC(=O)Oc1cc(C(C)C)c(OCCN(C)C)cc1C
inactive: Potency [14] | Potency [7] | Potency [2] | Potency [8] | Potency [9] | Potency [3] | Potency [4] | Potency [10] | activity, negative = cell killing [5, 19] -2.72% | activity, negative = cell killing [5, 20] -4.22% | activity, negative = cell killing [5, 21] -2.65% | activity, negative = cell killing [5, 22] -22.5% | Potency [11]

Cc1nc2c([nH]1)c(=O)n(C)c(=O)n2Cc1ccco1
inactive: Potency [1] | Potency [7] | Potency [2] | Potency [8] | Potency [9] | Potency [3] | Potency [4] | Potency [10] | activity, negative = cell killing [5, 16] -4.62% | activity, negative = cell killing [5, 17] -3.2% | activity, negative = cell killing [5, 15] -11.8% | Potency [11]

O=C1NCN(c2ccccc2)C12CCN(CCCC(c1ccc(F)cc1)c1ccc(F)cc1)CC2
inactive: Potency [4]
active: Potency [1] 31.6 µM | Potency [2] 31.6 µM | Potency [8] 20 µM | Potency [11] 12.6 µM

CCO/C([O-])=N/c1c[n+](N2CCOCC2)no1
inactive: Potency [1] | Potency [7] | Potency [2] | Potency [8] | Potency [9] | Potency [3] | Potency [4] | Potency [10] | activity, negative = cell killing [5, 19] -6.76% | activity, negative = cell killing [5, 20] -3.07% | activity, negative = cell killing [5, 21] -1.62% | activity, negative = cell killing [5, 22] -22.7% | Potency [11]

CN(C)CC/C=C1\c2ccccc2COc2ccccc21
inactive: Potency [1] | Potency [7] | Potency [2] | Potency [9] | Potency [3] | Potency [4] | Potency [10] | activity, negative = cell killing [5, 16] -27.9% | activity, negative = cell killing [5, 15] -1.82%
active: Potency ([5]; tumour line A) 14.1 µM

C[N+](C)(C)CCCCCCCCCC[N+](C)(C)C
inactive: Potency [1] | Potency [7] | Potency [2] | Potency [8] | Potency [9] | Potency [3] | Potency [4] | Potency [10] | activity, negative = cell killing [5, 16] -8.43% | activity, negative = cell killing [5, 17] -24.4% | activity, negative = cell killing [5, 18] -24.5% | activity, negative = cell killing [5, 15] -2.46% | Potency [11]

O=c1[nH]c(=O)n([C@H]2C[C@H](O)[C@@H](CO)O2)cc1Br
inactive: Potency [1] | Potency [7] | Potency [2] | Potency [8] | Potency [9] | Potency [3] | Potency [4] | Potency [10] | activity, negative = cell killing [5, 16] -18.1% | activity, negative = cell killing [5, 17] 7.04% | activity, negative = cell killing [5, 15] -12.6% | Potency [11] | outcome [13]

CN(C)CCCN1c2ccccc2Sc2ccc(C(F)(F)F)cc21
inactive: Potency [14] | Potency [2]

COc1cc(C(=O)OCCCN2CCCN(CCCOC(=O)c3cc(OC)c(OC)c(OC)c3)CC2)cc(OC)c1OC
active: Potency ([5]; tumour line A) 3.98 µM | Potency ([5]; tumour line D) 22.4 µM
inactive: Potency [7] | Potency [2] | Potency [9] | Potency [3] | Potency [10] | activity, negative = cell killing [5, 15] -7.95%

CCN(CC)CCOCCOC(=O)C1(c2ccccc2)CCCC1
inactive: Potency [1] | Potency [7] | Potency [2] | Potency [8] | Potency [9] | Potency [3] | Potency [4] | Potency [10] | activity, negative = cell killing [5, 15] -28.4%
active: Potency ([5]; tumour line A) 2.24 µM | Potency ([5]; tumour line D) 12.6 µM | Potency [11] 35.5 µM

COc1cc(Cc2cnc(N)nc2N)cc(OC)c1OC
inactive: Potency [1] | Potency [7] | Potency [2] | Potency [8] | Potency [9] | Potency [4] | Potency [10] | activity, negative = cell killing [5, 16] 10.7% | activity, negative = cell killing [5, 17] -9.7% | activity, negative = cell killing [5, 15] -10.9% | Potency [11] | outcome [13]

Cc1cccc(C)c1NC(=O)C(C)N (configuration not stated)
inactive: Potency [1] | Potency [7] | Potency [2] | Potency [8] | Potency [9] | Potency [3] | Potency [4] | Potency [10] | activity, negative = cell killing [5, 19] 6.4% | activity, negative = cell killing [5, 20] -16.9% | activity, negative = cell killing [5, 21] 1.82% | Potency [11]

CCn1cc(C(=O)O)c(=O)c2cc3c(cc21)OCO3
inactive: Potency [1] | Potency [7] | Potency [2] | Potency [8] | Potency [9] | Potency [3] | Potency [4] | Potency [10] | activity, negative = cell killing [5, 16] -1.33% | activity, negative = cell killing [5, 17] -1.7% | activity, negative = cell killing [5, 18] -12.9% | activity, negative = cell killing [5, 15] -10% | Potency [11]
